A selection: hits, their analogues and other compounds. The true share with any hit is near 5.7%.
JMJD2E inh = JMJD2E (human) inhibition; JMJD2E catalytic domain, FDH-coupled NADH fluorescence (FDH is formaldehyde dehydrogenase); Potency, µM (doses to about 57.1 µM), for inactives: at the highest dose activity change, negative = inhibition, hits mostly inhibitors; actives 1.6% (n = 230,000); active means well fitted inhibition curve with a large enough effect, not every such curve was filed as active; inconclusive means small, poorly fitted or top-dose-only effect, or another doubt; inactive means no such curve, though single readings can be large or run the other way;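 further: potency means the concentration at half of the fitted maximal effect; 0% = wells with enzyme and -100% = buffer wells without enzyme; nearly all actives have a fitted effect of over 50% in size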
Target sequence (B2RXH2 1-337 limits assumed): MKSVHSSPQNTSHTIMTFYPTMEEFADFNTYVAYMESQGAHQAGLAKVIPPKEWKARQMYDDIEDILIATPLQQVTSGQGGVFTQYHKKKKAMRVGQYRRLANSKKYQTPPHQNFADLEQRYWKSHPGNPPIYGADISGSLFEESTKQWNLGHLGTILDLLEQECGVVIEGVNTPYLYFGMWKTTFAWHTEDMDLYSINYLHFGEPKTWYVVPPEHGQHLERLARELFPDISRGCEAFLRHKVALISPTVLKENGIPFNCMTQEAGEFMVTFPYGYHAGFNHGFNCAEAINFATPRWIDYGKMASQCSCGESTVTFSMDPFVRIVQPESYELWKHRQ
PI5P4K alpha inh = blocks human PI5P4K alpha kinase activity; AID 652105; PI5P4Kalpha enzyme, ADP-Glo luminescence, 60 min; hits give low values; P48426; actives 1.2% (n = 330,000); max response, %; active means max response of -50% or lower; inconclusive means between -30% and -50%; inactive means -30% or higher; further: value at the top dose of about 77 µM; on the % scale 0 is the no-effect control and ±100 the full control effect
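Enzyme plus substrate dispensed, test compounds pinned in, then ATP (5 microM final) added. After 60 min at RT, ADP-Glo reagent 1 for 45 min and reagent 2 for 30 min preceded luminescence imaging.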
L3MBTL1 block = blocks human L3MBTL1. actives 0.66% (n = 230,000). Potency, µM (highest dose often 57.1 µM), for inactives: at the top dose activity, negative = inhibition, hits mostly inhibitors. AlphaScreen L3MBTL1–H3K9me1 peptide binding. AID 485360; further: potency means the concentration at half of the fitted maximal effect; on the % scale 0 is the no-effect control and ±100 the full control effect; nearly all actives have a fitted effect of over 60% in size
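Displacement of a biotinylated histone H3(1-15) peptide monomethylated at Lys9 (75 nM) from L3MBTL1 (50 nM) was measured by AlphaScreen after a 30 min room-temperature compound incubation; cefsulodin titration served as intraplate control.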
BAZ2B block = blocks human BAZ2B | AlphaScreen BAZ2B-H3K14Ac peptide displacement | Potency, µM (titrated, usually from 114 µM), for inactives: at the top dose activity change, negative = inhibition, most hits filed as inhibitors | AID 504333 | actives 4.4% (n = 360,000) | Q9UIF8; further: potency means the concentration at half of the fitted maximal effect; on the % scale 0 is the no-effect control and ±100 the full control effect; nearly all actives have a fitted effect of over 60% in size
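AlphaScreen displacement of biotin-H3(5-23)K14Ac peptide (50 nM final) from BAZ2B (50 nM final) in PBS pH 7.4, 0.01% Tween-20; complex preformed 30 min RT, then compounds (top 110 uM) 30 min RT, beads 20 min dark.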
HP1b chromo inh = blocks HP1-beta chromodomain binding to methylated histone tails. Potency, µM (series often up to 114 µM), for the others: at the top dose activity change, negative = inhibition, usual class: inhibitors. actives 0.56% (n = 390,000). P83916. AlphaScreen HP1-beta / biotin-H3K9me3 peptide binding; further: potency means the concentration at half of the fitted maximal effect; nearly all actives have a fitted effect of over 70% in size
Target sequence (P83916 whole entry, looked up): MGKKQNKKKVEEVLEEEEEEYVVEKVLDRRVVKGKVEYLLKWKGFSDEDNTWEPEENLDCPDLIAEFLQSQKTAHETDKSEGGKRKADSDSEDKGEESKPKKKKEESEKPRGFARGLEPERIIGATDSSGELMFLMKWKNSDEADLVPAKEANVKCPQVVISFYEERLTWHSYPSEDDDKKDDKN
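Compound inhibition of the preformed complex between 50 nM HP1-beta and 50 nM biotinylated H3K9me3 peptide was read by AlphaScreen. Buffer was PBS pH 7.4 with 0.01% Tween-20. Incubations ran 30 min at room temperature, with 10 ug/mL donor/acceptor beads.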
JMJD2A Tudor = JMJD2A Tudor domain (human) inhibition; AlphaScreen JMJD2A-Tudor / H3K4me3 peptide binding; actives 4.4% (n = 390,000); O75164; Potency, µM (doses to about 114 µM), for the others: at the highest dose activity change, negative = inhibition, most hits filed as inhibitors; further: potency means the concentration at half of the fitted maximal effect; on the % scale 0 is the no-effect control and ±100 the full control effect; nearly all actives have a fitted effect of over 50% in size
Active calls of the source: *; ? = inconclusive; . = no result shown; [ ] = dose if it differs, or a comment. Unless noted, the call rests on the fitted dose curve; in most records, active means well fitted inhibition curve with a large enough effect; inconclusive means small, poorly fitted or top-dose-only effect; inactive means no such curve, though single readings can be large or run the other way.

SMILES	JMJD2E inh	PI5P4K alpha inh	L3MBTL1 block	BAZ2B block	HP1b chromo inh	JMJD2A Tudor
CC(C)(C)NS(=O)(=O)c1ccc(OCC(=O)N2CCN(Cc3ccccc3)CC2)cc1	2.1%	-5.0	-3.7%	-16.8%	1.4%	-14.4%
N#CC(C#N)=Cc1ccc(O)c(O)c1	7.94µM*	-12.2	22.4µM*	79.4µM*	2.5%	?
O=C(COc1ccc(Br)cc1)N1CCN(Cc2ccc3c(c2)OCO3)CC1	.	1.3	.	50.1µM*	?	8.91µM*
O=c1[nH]c(=O)n(-c2cccc3ccccc23)c(O)c1C=NCCCn1ccnc1	9.3%	8.0	.	56.2µM*	30.0%	-5.8%
O=C(C1CCCN(S(=O)(=O)c2cccc3nsnc23)C1)N1CCN(c2cccc(Cl)c2)CC1 (stereo unspecified)	.	.	.	.	5.1%	?
CCCCC(=O)N/N=C/c1c(O)n(Cc2ccco2)c(=O)[nH]c1=O	25.1µM*	?	?	50.1µM*	39.7%	?
CCCCCCCCCCCCCC(=O)O[C@@H]1[C@@H](C)[C@@]2(O)[C@@H](C=C(CO)C[C@@]3(O)C(=O)C(C)=C[C@@H]23)C2C(C)(C)[C@@]21OC(C)=O (stereo partly specified)	-1.0%	.	.	.	.	.
O=C(Cn1ncc2ccccc21)N1CCC2(CC1)OCCO2	7.2%	.	-5.7%	-8.2%	27.0%	-9.9%
COc1ccccc1C1Nc2ccccc2-n2c(-c3ccccc3)c3c(=O)n(C)c(=O)n(C)c3c21 (stereo unspecified)	.	.	.	-23.5%	49.9%	-26.2%
Cc1ccc(-n2c(O)c(C=NCc3ccco3)c(=O)[nH]c2=S)cc1C	?	-25.1	31.6µM*	?	21.2%	-24.6%
O=C(CN1CCCCC1)c1ccccc1F	-3.4%	-2.1	-4.7%	-12.5%	52.5%	-5.8%
Cc1ccc(NC(=O)OC(C)CNC(=O)Oc2cccc(C)c2)cc1 (stereo unspecified)	-8.3%	-3.3	-17.7%	?	31.3%	-11.6%
COc1cc(C2c3cc4c(cc3CC3COC(=O)C32)OCO4)cc(OC)c1O (stereo unspecified)	.	0.8	.	.	10.7%	89.1µM*
CCc1ccc2c(CN3CC=C(c4ccccc4)CC3)cc(=O)oc2c1	14.1µM*	7.4	4.2%	-9.3%	19.4%	-10.0%
CCOc1ccc(CN(CCc2ccc3c(c2)OCO3)Cc2cccc(OC)c2)cc1	.	.	.	31.6µM*	?	6.31µM*
Clc1ccc(CCNCc2ccncc2)c(Cl)c1	.	1.8	.	50.1µM*	-5.8%	31.6µM*
CCN1C(=O)NC(=O)/C(=C\c2cn(CC(=O)O)c3ccccc23)C1=O	.	.	.	-14.0%	.	.
CCOC(=O)C1CCCN(Cc2ccc(-c3ccccc3)cc2)C1 (stereo unspecified)	.	0.6	32.1%	?	-26.9%	28.2µM*
Cc1cc(N(CCCl)CCCl)ccc1/C=N/N=C(\N)c1cnccn1	.	10.4	.	.	?	14.1µM*
O=[N+]([O-])c1ccccc1CNCCc1ccc(F)cc1	?	.	.	50.1µM*	?	10µM*
CN1Cc2c(ccc3c2OCO3)[C@@H]2[C@@H](O)Cc3cc4c(cc3[C@@H]21)OCO4	3.7%[25.5 µM]	.	.	.	.	.
CCCN1CCC[C@@H]2Cc3n[nH]cc3C[C@H]21	0.6%	.	.	.	.	.
O=c1[nH]c(=O)n(Cc2ccco2)c(O)c1C=NCc1ccco1	-14.9%	.	?	56.2µM*	6.5%	-16.0%
Ic1ccccc1CN[C@@H]1C2CCN(CC2)[C@@H]1C(c1ccccc1)c1ccccc1	.	-14.1	-4.3%	39.8µM*	?	17.8µM*
CN(C)c1ccc(CNC(=O)Cn2c(=O)oc3cc(S(=O)(=O)N4CCCCCC4)ccc32)cc1	.	.	.	25.1µM*	-33.2%	?
SMILES	JMJD2E inh	PI5P4K alpha inh	L3MBTL1 block	BAZ2B block	HP1b chromo inh	JMJD2A Tudor
Brc1ccccc1CNCCc1ccc2c(c1)OCO2	.	-3.0	-0.9%	?	?	3.16µM*
CCOc1ccc(CN(CCc2ccc3c(c2)OCO3)Cc2ccc(C)cc2)cc1	.	.	.	?	?	6.31µM*
CC(C)n1c(N2CCN(S(=O)(=O)c3cccc([N+](=O)[O-])c3)CC2)nc2ccccc21	.	1.7	-3.4%	-11.0%	19.7%	?
C=C(C)[C@H]1[C@H]2OC(=O)[C@@H]1[C@]1(O)C[C@H]3O[C@]34C(=O)O[C@H]2[C@@]14C	4.0%[25.5 µM]	.	.	.	.	.
COC1C(O)C(C)O[C@@H](OC2CC[C@@]3(C)C4CC[C@]5(C)C(C6=CC(=O)OC6)CC[C@@]5(O)C4CC[C@@H]3C2)C1O (stereo partly specified)	-3.6%	.	.	.	.	.
O=C1NC(=O)N(c2ccc3c(c2)OCO3)C(=O)/C1=C\c1ccc(N2CCCCC2)o1	-22.9%	-4.5	-5.2%	-27.7%	24.2%	-11.7%

Screening data: PubChem BioAssay, National Center for Advancing Translational Sciences (NCATS)
